The campaign covered roughly 5,500 compounds. About 2,000 (36%) were called active. About 18% were inconclusive and are not listed. Cut-off read from the data, not from the text of the source: active = normalized growth mostly below about 0.91 (no sharp cut-off); inconclusive = no clear call, values can overlap the other calls; inactive = mostly above about 0.92. Some of the results follow.
Experiment: chemical genetic growth profiling, strain panel (AID 1159580);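 note: tested at 20 µM; growth read once vehicle control cultures reached saturation at 30 °C; 1 = growth at the plate median or of vehicle wells; lower values mean less growth of the strain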
Settings: growth OD

Measured: normalized growth

CC(C)[C@]12O[C@H]1[C@@H]1O[C@@]13[C@@]1(C)CCC4=C(COC4=O)[C@@H]1C[C@@H]1O[C@@]13C2=O
inactive: S. cerevisiae deletion strains, locus YAL013W, strain DEP1, active compounds read low 1.01 | S. cerevisiae deletion strains, locus YBR021W, strain FUR4, active compounds read low 0.991 | S. cerevisiae deletion strains, locus YBR229C, strain ROT2, active compounds read low 1.01 | S. cerevisiae deletion strains, locus YCL029C, strain bik1, active compounds read low 0.998 | S. cerevisiae deletion strains, locus YDL035C, strain GPR1, active compounds read low 1.01 | S. cerevisiae deletion strains, locus YDL074C, strain BRE1, active compounds read low 1.03 | S. cerevisiae deletion strains, locus YDL101C, strain DUN1, active compounds read low 1.02 | S. cerevisiae deletion strains, locus YDL134C, strain PPH21, active compounds read low 1.01 | S. cerevisiae deletion strains, locus YDL185W, strain tfp1, active compounds read low 1 | S. cerevisiae deletion strains, locus YDL192W, strain arf1, active compounds read low 0.994 | S. cerevisiae deletion strains, locus YDR101C, strain arx1, active compounds read low 0.977 | S. cerevisiae deletion strains, locus YDR150W, strain NUM1, active compounds read low 1.02 | S. cerevisiae deletion strains, locus YDR162C, strain NBP2, active compounds read low 1.02 | S. cerevisiae deletion strains, locus YDR318W, strain mcm21, active compounds read low 0.979 | S. cerevisiae deletion strains, locus YDR388W, active compounds read low 0.996 | S. cerevisiae deletion strains, locus YDR502C, strain sam2, active compounds read low 1.01 | S. cerevisiae deletion strains, locus YEL061C, strain CIN8, active compounds read low 1.01 | S. cerevisiae deletion strains, locus YER110C, active compounds read low 0.987 | S. cerevisiae deletion strains, locus YER155C, strain BEM2, active compounds read low 1.02 | S. cerevisiae deletion strains, locus YER167W, strain BCK2, active compounds read low 1.01 | S. cerevisiae deletion strains, locus YGL078C, strain dbp3, active compounds read low 1.01 | S. cerevisiae deletion strains, locus YGL086W, strain mad1, active compounds read low 0.988 | S. cerevisiae deletion strains, locus YGL248W, strain PDE1, active compounds read low 1.01 | S. cerevisiae deletion strains, locus YGR078C, strain PAC10, active compounds read low 1.02 | S. cerevisiae deletion strains, locus YGR135W, strain pre9, active compounds read low 0.995 | S. cerevisiae deletion strains, locus YGR229C, strain SMI1, active compounds read low 1.01 | S. cerevisiae deletion strains, locus YGR252W, strain gcn5, active compounds read low 0.922 | S. cerevisiae deletion strains, locus YHR030C, strain SLT2, active compounds read low 1.01 | S. cerevisiae deletion strains, locus YHR079C, strain IRE1 (second series), active compounds read low 0.992 | S. cerevisiae deletion strains, locus YHR094C, strain hxt1, active compounds read low 0.991 | S. cerevisiae deletion strains, locus YHR129C, strain ARP1, active compounds read low 1.01 | S. cerevisiae deletion strains, locus YHR200W, strain rpn10, active compounds read low 0.997 | S. cerevisiae deletion strains, locus YIL066C, strain RNR3, active compounds read low 1 | S. cerevisiae deletion strains, locus YIL073C, strain SPO22, active compounds read low 0.958 | S. cerevisiae deletion strains, locus YIL125W, strain kgd1, active compounds read low 1.01 | S. cerevisiae deletion strains, locus YIR030C, strain dcg1, active compounds read low 0.998 | S. cerevisiae deletion strains, locus YJL095W, strain BCK1, active compounds read low 1 | S. cerevisiae deletion strains, locus YJL134W, strain LCB3, active compounds read low 1.01 | S. cerevisiae deletion strains, locus YJL168C, strain set2, active compounds read low 0.993 | S. cerevisiae deletion strains, locus YJL187C, strain SWE1 (second series), active compounds read low 1.02 | S. cerevisiae deletion strains, locus YJR043C, strain POL32, active compounds read low 0.987 | S. cerevisiae deletion strains, locus YJR075W, strain HOC1, active compounds read low 1.02 | S. cerevisiae deletion strains, locus YKL009W, strain mrt4, active compounds read low 0.994 | S. cerevisiae deletion strains, locus YKL068W, active compounds read low 0.994 | S. cerevisiae deletion strains, locus YKL085W, strain MDH1 (second series), active compounds read low 0.997 | S. cerevisiae deletion strains, locus YKL085W, strain MDH1, active compounds read low 0.997 | S. cerevisiae deletion strains, locus YKL190W, strain CNB1, active compounds read low 1.01 | S. cerevisiae deletion strains, locus YKR001C, strain vps1, active compounds read low 0.997 | S. cerevisiae deletion strains, locus YLR039C, strain RIC1, active compounds read low 1.01 | S. cerevisiae deletion strains, locus YLR058C, strain SHM2, active compounds read low 1.01 | S. cerevisiae deletion strains, locus YLR102C, strain apc9, active compounds read low 1 | S. cerevisiae deletion strains, locus YLR262C, strain YPT6, active compounds read low 0.979 | S. cerevisiae deletion strains, locus YLR268W, strain sec22, active compounds read low 0.984 | S. cerevisiae deletion strains, locus YLR330W, strain CHS5, active compounds read low 1.01 | S. cerevisiae deletion strains, locus YLR342W, strain FKS1 (second series), active compounds read low 0.978 | S. cerevisiae deletion strains, locus YLR371W, strain rom2, active compounds read low 1 | S. cerevisiae deletion strains, locus YLR418C, strain cdc73, active compounds read low 0.995 | S. cerevisiae deletion strains, locus YML016C, strain PPZ1, active compounds read low 1.01 | S. cerevisiae deletion strains, locus YML032C, strain rad52, active compounds read low 0.972 | S. cerevisiae deletion strains, locus YML124C, strain tub3, active compounds read low 0.996 | S. cerevisiae deletion strains, locus YMR078C, strain ctf18, active compounds read low 0.989 | S. cerevisiae deletion strains, locus YMR223W, strain ubp8, active compounds read low 0.976 | S. cerevisiae deletion strains, locus YMR263W, strain SAP30, active compounds read low 1.03 | S. cerevisiae deletion strains, locus YMR307W, strain GAS1, active compounds read low 1.04 | S. cerevisiae deletion strains, locus YNL067W, strain RPL9B, active compounds read low 1.02 | S. cerevisiae deletion strains, locus YNL128W, strain TEP1, active compounds read low 1.03 | S. cerevisiae deletion strains, locus YNL153C, strain GIM3, active compounds read low 1.03 | S. cerevisiae deletion strains, locus YNL233W, strain BNI4, active compounds read low 1.04 | S. cerevisiae deletion strains, locus YNL250W, strain rad50, active compounds read low 0.992 | S. cerevisiae deletion strains, locus YNL271C, strain bni1, active compounds read low 0.998 | S. cerevisiae deletion strains, locus YNL298W, strain CLA4, active compounds read low 1.01 | S. cerevisiae deletion strains, locus YNL307C, strain MCK1, active compounds read low 0.983 | S. cerevisiae deletion strains, locus YNL322C, strain KRE1, active compounds read low 1.01 | S. cerevisiae deletion strains, locus YNR052C, strain pop2, active compounds read low 0.978 | S. cerevisiae deletion strains, locus YOL006C, strain TOP1, active compounds read low 1.01 | S. cerevisiae deletion strains, locus YOL012C, strain htz1 0.999 | S. cerevisiae deletion strains, locus YOL147C, strain pex11, active compounds read low 0.996 | S. cerevisiae deletion strains, locus YOR061W, strain CKA2, active compounds read low 1.01 | S. cerevisiae deletion strains, locus YOR069W, strain VPS5, active compounds read low 1.01 | S. cerevisiae deletion strains, locus YOR136W, strain idh2, active compounds read low 0.99 | S. cerevisiae deletion strains, locus YOR144C, strain elg1, active compounds read low 0.997 | S. cerevisiae deletion strains, locus YOR184W, strain ser1, active compounds read low 0.966 | S. cerevisiae deletion strains, locus YOR316C, strain cot1, active compounds read low 0.997 | S. cerevisiae deletion strains, locus YPL055C, strain LGE1, active compounds read low 1.06 | S. cerevisiae deletion strains, locus YPL241C, strain CIN2, active compounds read low 1.01 | S. cerevisiae deletion strains, locus YPR119W, strain clb2, active compounds read low 0.999 | S. cerevisiae deletion strains, locus YPR141C, strain kar3, active compounds read low 0.987 | S. cerevisiae deletion strains, locus YPR163C, strain tif3, active compounds read low 1 | S. cerevisiae deletion strains, locus YPR167C, strain met16, active compounds read low 0.99 | S. cerevisiae deletion strains, strain wtn01, active compounds read low 1.02 | S. cerevisiae strains, strain wild type, active compounds read low 1.01
